tim23-1 inh – growth inhibitors of tim23-1 mutant yeast, primary screen, luminescence, uHTS; S. cerevisiae tim23-1 growth, BacTiter-Glo luminescence, 24 h; actives 1.3% (n = 330,000); inhibition, % at 20 µM;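 active means growth inhibition of the mutant yeast at or above 50%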;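 further: temperature-sensitive mutant grown at 25 °C; plate controls were DMSO-treated mutant yeast for no effect and medium wells lacking yeast for full effect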
TIM10 inh – growth inhibitors of isogenic TIM10 control yeast, primary screen, counter-screen for tim10-1 yeast inhibitor project, luminescence, uHTS; S. cerevisiae TIM10 strain growth, BacTiter-Glo luminescence, 24 h; inhibition, % at 10 µM; actives 1.4% (n = 330,000);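 active means inhibition of 40% or more at the single tested concentration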;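 further: wild-type TIM10 isogenic control strain grown at permissive 25 °C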
NALP1 yeast inh – NALP1 inflammasome inhibitors in reconstituted yeast, colorimetric, S. cerevisiae, triplicate retest; AID 2071, 2009; S. cerevisiae NALP1/ASC/caspase-1 growth, X-gal OD620, 72 h; inhibition, % at 10 µM; actives 0.61% (n = 280,000); in the data active means inhibition mostly above about 24%, no sharp cut-off; inactive means mostly below about 32%
tim10-1 inh – growth inhibitors of tim10-1 mutant yeast, primary screen, luminescence, uHTS. inhibition, % at 20 µM. S. cerevisiae tim10-1 ts strain growth, BacTiter-Glo, 24 h. actives 2.2% (n = 330,000);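 active means inhibition of at least 40%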;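 further: mutant grown at 25 °C; 0% = DMSO wells with yeast and 100% = wells holding no yeast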
NALP3 yeast inh – NALP3 inflammasome inhibitors in reconstituted yeast, primary screen, luminescence, uHTS | Yeast reconstituted NLRP3/ASC/caspase-1, beta-gal luminescence, 24 h | inhibition, % at 10 µM | actives 0.39% (n = 330,000) | AID 2825, 2010;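 active means inhibition of 50% or more; inactive means inhibition below 50%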;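 further: plate controls were induced DMSO wells for no effect and uninduced yeast grown without galactose for full effect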
NALP3 yeast conf – NALP3 inhibitors retested in yeast, confirmation, luminescence, single concentration. shares compounds with NALP3 yeast inh. yeast expressing human NALP3. inhibition, % at 10 µM. actives 81% (n = 1,300). AID 435006, 2010; in the data active means inhibition above about 48%
Casp1 ASC ctr – CASP1-PYCARD signaling inhibition in yeast, confirmatory test, counterassay for NLRP3 inhibitor program, one-dose; actives 66% (n = 1,000); yeast expressing Caspase-1-ASC, luminescence counter screen; shares compounds with NALP3 yeast inh; inhibition, % at 10 µM
NALP3 yeast rt – NALP3 inhibitors in yeast, repeat test, confirmation, luminescence, single concentration, retest; shares compounds with NALP3 yeast inh; yeast expressing human NALP3, luminescence read-out; inhibition, % at 10 µM; actives 53% (n = 1,000); AID 488794, 2010
tim10-1 confirm – growth inhibitors of tim10-1 mutant yeast, confirmation, single concentration, luminescence, S. cerevisiae. inhibition, % at 20 µM. shares compounds with tim10-1 inh. actives 56% (n = 7,400). S. cerevisiae tim10-1 ts strain growth, BacTiter-Glo, 24 h;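 active means inhibition of yeast growth at or above a set limit in either of two repeat tests at 20 µM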;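 further: tim10-1 mutant grown at permissive 25 °C to find synthetic lethal compounds; 0% = DMSO yeast wells and 100% = medium wells without yeast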
TIM10 conf – growth inhibitors of wild-type TIM10 yeast, confirmation, counter-screen for tim10-1 synthetic lethality project, single concentration, luminescence, S. cerevisiae; shares compounds with TIM10 inh; S. cerevisiae tim10 strain growth, BacTiter-Glo luminescence, 24 h; inhibition, % at 10 µM; actives 63% (n = 4,600); AID 463215, 2010;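 active means inhibition of yeast growth at or above a set limit in either of two replicates at 10 µM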;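 further: this counterscreen used the strain with wild-type TIM10; 0% = yeast with DMSO and 100% = medium wells lacking yeast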
An asterisk follows results filed as active; . = no result shown. In the library only some 4% were active in any assay of this set; here they are far more common. Unless noted, no stated cut-off is given here; in the data, active means inhibition above about 50%; inactive means the rest.

SMILES	tim23-1 inh	TIM10 inh	NALP1 yeast inh	tim10-1 inh	NALP3 yeast inh	NALP3 yeast conf	Casp1 ASC ctr	NALP3 yeast rt	TIM10 conf	others
CCCSc1ccc([C@H]2N[C@@](C)(C(=O)OC)[C@H]3C(=O)N(C)C(=O)[C@@H]23)cc1	4.0	-5.5	.	1.3	51.3*	47.8	16.4	15.6	.
Cc1cccc(NC(=O)c2ccccc2O)c1C	7.3	-9.4	12.2	-8.0	56.9*	56.8*	52.3*	58.8*	.
NNC(=O)c1ccc2nc(-c3ccc(Br)cc3)cn2c1	-51.5	40.2*	38.9*	-48.1	52.7*	70.2*	.	.	30.1
Cc1ccc(C)c(N2CCN(S(=O)(=O)c3cc4c(cc3Cl)NC(=O)CO4)CC2)c1	-15.2	-6.9	13.1	-13.0	1.0	.	.	.	.
O=C(Nc1cccc(S(=O)(=O)N2CCCCC2)c1)c1ccc2ccccc2n1	25.1	40.6*	-15.9	44.3*	-104.5	-58.0	.	.	5.2	tim10-1 confirm=21.2
Cc1nc2ccc(NC(=O)c3cccs3)cc2s1	48.2	46.0*	-3.9	17.8	64.6*	77.4*	62.0*	71.2*	26.6
N#C/C(=C(/O)c1ccc([N+](=O)[O-])o1)c1nc2ccccc2[nH]1	-3.5	-1.3	.	-1.9	18.7	.	.	.	.
O=C(/C=C/c1cccc(Cl)c1)c1nc2ccccc2[nH]1	15.2	57.8*	9.6	50.1*	92.4*	84.8*	99.0*	93.2*	62.8*	tim10-1 confirm=40.7*
C=CCC(=O)N1CCCC(CO)(Cc2ccc(F)cc2F)C1 (centres undefined)	21.7	-2.5	20.8	6.9	8.0	.	.	.	.
CCCOc1ccc(C(=O)NNC(=S)NC(=O)c2cccs2)cc1	21.4	11.3	15.2	47.9*	55.5*	76.8*	35.8	54.7*	.	tim10-1 confirm=-9.8
CC1Oc2ccccc2N(Cc2ccccc2Cl)C1=O (centres undefined)	-1.3	-7.0	6.2	24.3	-144.4	6.0	.	.	.
C[C@H](NC(=O)OC(C)(C)C)C(=O)N/N=C/c1ccc2nccnc2c1	-5.2	-11.8	13.7	-18.7	18.1	.	.	.	.
O=c1cnc2cc([N+](=O)[O-])ccc2[nH]1	-14.4	3.5	-2.7	4.5	4.0	.	.	.	.
CCCCCC(=O)N1CCN(CCN=CC2=C(O)CC(c3ccc(OC)c(OC)c3)CC2=O)CC1 (centres undefined)	10.6	15.0	5.2	13.6	57.8*	65.7*	42.9	37.5	.
N#C/C(=C/c1cccs1)c1nc2ccccc2[nH]1	34.0	49.7*	62.8	-4.8	80.3*	70.1*	83.5*	88.2*	-34.6
Cc1ccccc1-c1cc2c(nn1)-c1ccccc1C2=O	43.8	44.2*	16.7	28.2	60.6*	55.0*	25.8	35.8	30.1*
COc1ccc(C2/C=C\CN(S(=O)(=O)c3ccc(C)cc3)CC(=O)N2Cc2cccc(F)c2)cc1 (centres undefined)	44.9	-5.0	.	19.8	.	.	.	.	.
C=CCOc1ccc(/C=C/C(C)=N\O)cc1	25.9	-8.8	18.6	2.6	58.8*	67.5*	60.3*	46.9	.
CCCNC(=O)c1c(O)c2cccc3c2n(c1=O)CCC3	.	.	-1.2	.	.	.	.	.	.
Cc1cc(O)cc2c(=O)c3ccccc3sc12	20.9	60.3*	6.9	36.0	78.6*	92.2*	54.2*	62.8*	55.4*
CCCCNC(=O)[C@]1(C)CCC[C@@]2(C)C3CC[C@@]4(C)C[C@]3(CCC21)CC4=O (some centres undefined)	26.6	59.4*	.	-2.0	53.9*	50.4*	60.0*	53.0*	14.9
CCCN(CCC)CCNS(=O)(=O)c1ccc2c(c1)CCN2C(=O)C1CCC1	13.3	10.5	6.7	9.3	9.2	.	.	.	.
COc1ccc(C(=O)COC(=O)c2cnc(C)cn2)cc1OC	13.4	-4.4	.	7.6	14.6	.	.	.	.
Oc1c(/C=N/c2ccccn2)sc2ccccc12	36.6	69.4*	-13.0	29.5	65.2*	75.9*	43.6	70.2*	62.0*
CCOC(=O)C1=C(NC(=O)c2ccc(Br)o2)Nc2ccccc2N=C1	0.3	4.2	10.1	-2.4	4.6	.	.	.	.
SMILES	tim23-1 inh	TIM10 inh	NALP1 yeast inh	tim10-1 inh	NALP3 yeast inh	NALP3 yeast conf	Casp1 ASC ctr	NALP3 yeast rt	TIM10 conf	others
O=S(=O)(Nc1ccc(N=Nc2ccccc2)cc1)c1ccccc1	40.9	41.8*	36.0	54.6*	58.8*	2.8	.	.	-3.1	tim10-1 confirm=51.2*
COc1ccc(/C=C(/C(=O)Nc2ccccc2C(=O)NC(C)C)c2ccccc2)cc1	2.3	32.9	15.7	35.3	18.9	.	.	.	.
O=C1/C(=C/c2cccnc2)SC(=NCc2ccccc2)N1Cc1ccccc1	5.5	23.4	15.1	-4.8	4.9	.	.	.	.
O=C(Nc1ccc2oc(-c3ccncc3)nc2c1)c1cccs1	39.6	52.7*	6.6	-6.2	58.6*	84.0*	66.3*	65.6*	51.3*
Cc1ccc(/C=C2\SC(=S)N(c3cccnc3)C2=O)cc1	8.2	10.3	12.8	1.3	54.1*	23.7	.	.	.
O=C(CCS(=O)(=O)c1ccccc1)N(CCCN1CCOCC1)c1nc2c(F)cccc2s1	-41.1	66.1*	.	34.5	56.6*	71.6*	42.6	52.6*	69.8*
COc1ccc(S(=O)(=O)N(C)CC(=O)NCc2ccco2)cc1OC	-0.2	-13.4	1.4	-8.3	17.3	.	.	.	.
COc1ccc2[nH]c(=O)cc(C(=O)O)c2c1	5.0	6.3	3.7	14.7	20.1	.	.	.	.
N#CC1(Nc2ccccc2)C(=O)Nc2ccccc21 (centres undefined)	19.2	-7.4	4.2	11.8	17.9	.	.	.	.
Cc1ccc(-c2nnc(SCC(=O)NC3CCCC3)n2C)cc1	-0.4	10.9	2.1	-13.0	7.2	.	.	.	.
CCOC(=O)c1c(C)n(C)c2ccc(OC)c(NC(=O)CN3CCCCC3)c12	9.5	13.9	10.5	0.7	-25.1	.	.	.	.
CCC(=O)N1CCN(c2ccccc2NC(=S)NC(=O)c2cccc([N+](=O)[O-])c2)CC1	17.8	19.0	11.3	33.4	11.7	.	.	.	.

Compound activity deposited in PubChem by Sanford-Burnham Center for Chemical Genomics.
